Reference: PubChem BioAssay (NCATS)
Records with an inconclusive call do not appear. A call without a number means that no potency is given here. Activity calls are given as the source filed them. Calls follow the shape of the dose curve; as a rule, active = well fitted inhibition curve with a large enough effect; inconclusive = small, poorly fitted or top-dose-only effect, or effect the other way; inactive = flat fitted curve, though single readings scatter.

Assay: qHTS for Inhibitors of Plasmodium falciparum (GB4) proliferation (AID 504315); also: nearly all actives have a fitted effect of over 50% in size
Settings: P. falciparum GB4 in erythrocytes, SYBR Green DNA, 72 h; series mostly up to 6.7 µM
Description: Plasmodium falciparum is a virulent malarial parasite that kills 1-2 million people worldwide each year. Malaria not only inflicts tremendous suffering and morbidity on the human population, but has dramatically influenced the course of civilization with profound sociological and economic implications (Shah, S. 2010). Transmitted by mosquitoes, the sporozoite form of the parasite enters the blood stream to infect hepatocytes, where they become merozoites that infect red blood cells (erythrocytes). Within erythrocytes, merozoites begin a […] cycle of growth and division, after which the parasite is released to infect new red blood cells. Gametocytes, which form within erythrocytes as well, circulate in the bloodstream and are ingested by the mosquito, thereby completing the life cycle (see CDC website). To profile malarial lines for differential chemical responses and to identify inhibitors of malarial growth, an assay that measures P. falciparum growth and replication within erythrocytes was employed. This assay uses a DNA binding fluorescent dye (SYBR Green) to detect parasite DNA following cell lysis. Because mature erythrocytes lack DNA, only Plasmodium-derived DNA is detected. The P. falciparum line cp250, derived from a malarial isolate from Cambodia, (Mu, J., et al. 2010) was added to the panel of lines, Dd2, HB3, 7G8 and GB4 in this study. Laboratory of Assay Development and Screening Technology [ADST] and NIH Chemical Genomics Center [NCGC] Boston University, Chemistry Department, Center for Chemical Methodology and Library Development [CMLD-BU] NIH National Institute of Allergy and Infectious Diseases [NIAID]
ADST Assay Protocol Summary: The 1536-well SYBR Green viability assay was based on the method of Bennett et al (2004) and described previously in 1536-well format (Yuan J., et al. 2009). For screening 3 ul culture medium was dispensed into 1536 well black clear bottom plates (Aurora Biotechnologies) using a Multidrop Combi (Thermo Fisher Scientific Inc.), 23 nL compounds in DMSO were added by a pin transfer (Cleveland, P.H. and Koutz, P.J, 2005) using a pin tool-based delivery system (Kalypsys), and 5 ul of erythrocytes infected with P. falciparum one of five lines (cp250, Dd2, HB3, 7G8 or GB4, 0.3% parasitemia, 2.5% hematocrit final concentration) were added. The plates were incubated at 37C in a humidified incubator in 5% CO2 for 72 h, and 2 ul lysis buffer (20 mM Tris HCl, 10 mM EDTA, 0.16% saponin, 1.6% triton X, 10X SYBR Green I (supplied as 10,000X final concentration by Invitrogen) was added to each well. The plates were mixed for 25 sec with gentle shaking and incubated overnight at room temperature in the dark. The following morning, fluorescence intensity at 485(14) nm excitation and 535(25) nm emission wavelengths was measured on an EnVision (Perkin Elmer) plate reader. Plate reads were normalized relative to the control inhibitor (0.29 uM artemisinin) and vehicle (DMSO) wells present on each plate and then corrected by an algorithm using vehicle-only control plates at the beginning and end of the compound plate stack. References Shah, S. (2010). The Fever: how malaria has ruled humankind for 500,000 years. New York, Sarah Crichton Books. CDC web site, http://www.cdc.gov/malaria/about/biology/index.html Mu, J., Myers, R.A., Jiang, H., Liu, S., Ricklefs, S., Waisberg, M., Chotivanich, K., Wilairatana, P., Krudsood, S., White, N.J., et Plasmodium falciparum genome-wide scans for positive selection, recombination hot spots and resistance to antimalarial drugs Nature Genetics 2010, 42, pp 268-271 Bennett TN, Paguio, M., Gligorijevic, B., Seudieu, C., Kosar, A. D., Davidson, E., and Roepe, P. D. Novel, rapid, and inexpensive cell-based quantification of antimalarial drug efficacy Antimicrobial Agents Chemother. 2004, 48(5): pp 1807-10 Yuan J, Johnson RL, Huang RL, Wichterman J, Jiang HY, Hayton K, Fidock DA, Wellems TE, Inglese J, Austin CP, Su XZ. […]
Potency is read from the fitted curve at half-maximal effect.

Structure (SMILES)	Potency
CCOC(=O)C1=CN(CCC=C(C)C)C(=O)N(C(C)=O)C1c1ccccc1 (stereo not given)	inactive
N#Cc1ccc2c(c1)C[C@]1(c3ccsc3)OC3=C(C(=O)OC4(CCCCC4)C3)[C@H]2O1	inactive
CCN1C(=NCc2ccc3c(c2)OCO3)NC(CCc2ccccc2)C(C(=O)OC)=C1C (stereo not given)	inactive
COC(=O)C1=C(C)N(Cc2ccccc2)C(=S)NC1c1ccccc1 (stereo not given)	inactive
COC1=C[C@H](C(=O)NCc2ccccc2)[C@H](C)[C@@H](c2ccccc2)CC1=O	inactive
COc1cccc([C@@H]2NC(=O)CC=C[C@H](C)[C@H](c3cccc(OC)c3)NC(=O)CC=C[C@H]2C)c1	inactive
C#CC[C@@]1(C(=O)OC)C=C[C@@H](C)[C@H](c2ccccc2Br)N1C(=O)C(F)(F)F	inactive
C[C@H]1[C@H](N=[N+]=[N-])[C@H](O)CCO[C@@H]1c1ccccc1	inactive
O=C1OC2(CCCCC2)CC2=C1[C@H]1O[C@](c3ccsc3)(Cc3c1ccc1ccccc31)O2	inactive
COC(=O)C1=C(C(=O)OC)[C@@H]2Nc3ccccc3[C@@]23C[C@@H](C(=O)OC)N(C(=O)COCc2ccccc2)C3=N1	inactive
COCCN1C(=O)NC(c2cccc(C(F)(F)F)c2)C(C(C)=O)=C1C (stereo not given)	inactive
CCO[C@@H]1C[C@@]1(C=C[C@@H](C)[C@H](OC)c1ccccc1Br)C(=O)OC	inactive
COCCN1C(=O)NC(c2cccc(C(F)(F)F)c2)C(C(=O)OC)=C1C (stereo not given)	inactive
COc1cc2c(cc1OC)[C@@H]1O[C@](CCCCN3C(=O)c4ccccc4C3=O)(C2)OC2=C1C(=O)c1ccccc1C2=O	1.51 µM (active)
Cc1cccc(C)c1Nc1oc(-c2ccccc2)nc1-c1ccccc1	inactive
N#Cc1ccc2c(c1)C[C@]1(c3ccsc3)Oc3c(c(=O)oc4ccccc34)[C@H]2O1	inactive
C=CCCN1C(=O)NC(c2ccccc2)C(C(=O)OC)=C1C (stereo not given)	inactive
Cn1c(-c2ccccc2)c(O)c(=O)c2ccccc21	inactive
CC1=C[C@]2(O[C@H](COc3ccccc3)C1)C(=O)N(C)c1ccccc12	inactive
COC(=O)C1=C(C)N(Cc2ccccc2)C(=NCC2CC2)NC1c1ccccc1 (stereo not given)	1.69 µM (active)

Structure (SMILES)	Potency
CCCCC1=CC2=C(c3ccco3)C(=O)C(C)(OC(=O)c3ccc(OC)cc3)C(=O)C2=CN1Cc1ccc2c(c1)OCO2 (stereo not given)	inactive
C=CCOC(=O)C(C(C)=O)[C@@H](NC(=O)OC)c1ccc(F)cc1 (stereo not given in full)	inactive
COC(=O)CC=C1c2ccccc2C[C@H](OC)[C@@H]1C	inactive
C=CCOC(=O)[C@H](O)[C@@H](O)C(=O)OCC=C	inactive
CCCCC1=CC2=C(c3ccco3)C(=O)C(C)(OC(=O)c3ccc(OC)cc3)C(=O)C2=CN1Cc1ccccc1 (stereo not given)	inactive
CCN1C(=NCc2ccco2)N[C@@H](CCc2ccccc2)[C@H](C(=O)OC)[C@H]1C	inactive
C#CCCCON=C1C[C@@H](O)[C@H](O)[C@H]2[C@@H]3C(=O)N(C[C@@H]4CCCO4)C(=O)[C@@H]3CC[C@@H]12	inactive
COC(=O)C1=C(C(=O)OC)[C@@H]2N(C)c3ccccc3[C@@]23C[C@@H](CO)N(C(=O)c2ccc(Br)cc2)C3=N1	inactive
C=C1C2c3ccccc3C(CC2(C)O[Si](C)(C)C)N1C(=O)OC (stereo not given)	inactive
COC1=CC2C(=O)C(C1=O)C1c3ccccc3CC21 (stereo not given)	inactive
C[C@H]1Cc2c(-c3ccccc3)nc3c(c2CO1)CN(S(=O)(=O)c1ccc(Cl)c2nonc12)CC3	inactive
COc1ccc2c(c1)O[C@@H](c1cccc(C(F)(F)F)c1)[C@H](OC(=O)Nc1cc(OC)c(OC)c(OC)c1)C2=O	inactive
COc1ccc2c(c1)C(=O)[C@H](OC(=O)N[C@H]1CCCc3ccccc31)[C@@H](c1ccc(OC)c(Br)c1)O2	inactive
CCCC[C@]12Cc3c(ccc4ccccc34)[C@H](O1)c1c(cc(C)oc1=O)O2	inactive
COCC=CC1=CC2=CC(=O)C(C)(OC(=O)c3cnc4ccccc4n3)C(=O)C2=CN1CC(C)C (stereo not given)	inactive
CC(CCN1CCCc2nc(C)c(C)cc21)=NOC[C@@H](C)[C@H](OCc1ccccc1)C(C)C	inactive
O=C(NN=C1C[C@@H](O)[C@H](O)[C@H]2[C@@H]3C(=O)N(Cc4ccc5c(c4)OCO5)C(=O)[C@@H]3CC[C@H]12)OCc1ccccc1	inactive
C#CCN1C(=O)[C@]2(O[C@H](C)CC3=CCCC32)c2c(Br)cccc21 (stereo not given in full)	inactive
COC(=O)C=C[C@H]1c2ccccc2[C@@H](OC)[C@@H]1C	inactive
O=C(C=Cc1cccc([N+](=O)[O-])c1)c1ccccc1	inactive
